ELG1 genotoxic: induces genotoxicity in HEK293T cells with luciferase-tagged ELG1; actives 1.3% (n = 330,000); HEK293T ELG1-luciferase reporter, luminescence, 16 h; Potency, µM (series often up to 46 µM), inactives show top-dose activity change, positive = activation, usual class: activators; further: % of control where 0% means no effect; nearly all actives have a fitted effect of over 60% in size
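Screening used a luciferase reporter fused to human ELG1 in HEK293T cells. Luminescence was read on a CCD plate imager after 16 hr exposure and 30 min ONE-Glo incubation.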
Rab9 prom act: Rab9 promoter activation | actives 2.8% (n = 320,000) | Huh7 Rab9 promoter-luciferase reporter, luminescence, 24 h | AID 485297 | Potency, µM (doses to about 9.22 µM), without a hit: top-dose activation, negative = inhibition, actives largely listed as activators; further: % of control where 0% means no effect; nearly all actives have a fitted effect of over 60% in size
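Rab9 promoter-driven luciferase in stably transfected Huh7 cells; 1500 cells/well rested 2 h, exposed to compound in DMSO for 24 h at 37 °C, 5% CO2. Luminescence read 10 min after adding luciferase reagent at ambient temperature.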
FLuc modulator: firefly luciferase modulation, counter-screen for miR-21 project; P08659; purified FLuc, Km substrates, luminescence inhibition; Potency, µM (top dose mostly 57.5 µM), without a hit: at the top dose activity change, negative = inhibition, usual class: inhibitors; actives 6.9% (n = 360,000);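 further: plate controls were vehicle for no effect and reference inhibitor for full effect; nearly all actives have a fitted effect of over 55% in size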
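Biochemical qHTS of compounds, final roughly 60 µM downward over six points, against 10 nM purified firefly luciferase using Km concentrations of substrates (10 uM D-luciferin, 10 uM ATP) in Tris acetate pH 7.5 buffer; luminescence output.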
SMN2 splice up: increases expression of the SMN2 splice variant. Potency, µM (series often up to 46.1 µM), for inactives: top-dose activity change, positive = activation, most hits filed as activators. HEK293 SMN2-luciferase splicing reporter, luminescence, 30-36 h. actives 2.8% (n = 210,000). AID 1458; further: % of control where 0% means no effect; nearly all actives have a fitted effect of over 55% in size
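qHTS luciferase splicing reporter: luminescence rises when SMN2 exon 7 is included in transfected HEK293 cells. Compound exposure lasted 30-36 h at 37C, with 4.5 mM final sodium butyrate as control, followed by a ONE-Glo read.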
ELG1 repair inh: blocks ELG1-dependent DNA repair in HEK293T cells; HEK293T ELG1-luciferase reporter, luminescence, 16 h; DNA damage induced by 5-fluorouridine; Potency, µM (series often up to 46.1 µM), for inactives: at the top dose activity change, negative = inhibition, usual class: inhibitors; actives 2.3% (n = 330,000); AID 504467; further: on the % scale 0 is the no-effect control and ±100 the full control effect; nearly all actives have a fitted effect of over 55% in size
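In this reporter screen, reduction of luminescence relative to DMSO vehicle indicated activity. Compounds and 5-fluorouridine were added together to 2,000 cells per well, incubated for 16 hr at 37 °C, then developed with ONE-Glo.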
NPC1 promoter act: activators of NPC1 promoter. Huh7 NPC1 promoter luciferase reporter, 24 h. AID 485313. Potency, µM (series often up to 9.22 µM), for the others: at the highest dose activation, actives largely listed as activators. actives 2.4% (n = 320,000); further: % of control where 0% means no effect; nearly all actives have a fitted effect of over 60% in size
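Stable NPC1-promoter luciferase Huh7 line; cpd (DMSO) 24 h, 37 °C, 5% CO2; Amplite luciferase reagent 10 min RT; luminescence readout. qHTS format.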
ELG1 Luc conf: inhibits ELG1-dependent DNA repair in HEK293T cells, confirmed. shares compounds with ELG1 repair inh. HEK293T ELG1-luciferase levels, luminescence; cells co-treated with 5-fluorouridine. Potency, µM (doses to about 46.1 µM), for inactives: at the top dose activity change, negative = inhibition, usual class: inhibitors. actives 68% (n = 670); further: on the % scale 0 is the no-effect control and ±100 the full control effect; nearly all actives have a fitted effect of over 55% in size
Target sequence (Q96QE3 whole entry, looked up): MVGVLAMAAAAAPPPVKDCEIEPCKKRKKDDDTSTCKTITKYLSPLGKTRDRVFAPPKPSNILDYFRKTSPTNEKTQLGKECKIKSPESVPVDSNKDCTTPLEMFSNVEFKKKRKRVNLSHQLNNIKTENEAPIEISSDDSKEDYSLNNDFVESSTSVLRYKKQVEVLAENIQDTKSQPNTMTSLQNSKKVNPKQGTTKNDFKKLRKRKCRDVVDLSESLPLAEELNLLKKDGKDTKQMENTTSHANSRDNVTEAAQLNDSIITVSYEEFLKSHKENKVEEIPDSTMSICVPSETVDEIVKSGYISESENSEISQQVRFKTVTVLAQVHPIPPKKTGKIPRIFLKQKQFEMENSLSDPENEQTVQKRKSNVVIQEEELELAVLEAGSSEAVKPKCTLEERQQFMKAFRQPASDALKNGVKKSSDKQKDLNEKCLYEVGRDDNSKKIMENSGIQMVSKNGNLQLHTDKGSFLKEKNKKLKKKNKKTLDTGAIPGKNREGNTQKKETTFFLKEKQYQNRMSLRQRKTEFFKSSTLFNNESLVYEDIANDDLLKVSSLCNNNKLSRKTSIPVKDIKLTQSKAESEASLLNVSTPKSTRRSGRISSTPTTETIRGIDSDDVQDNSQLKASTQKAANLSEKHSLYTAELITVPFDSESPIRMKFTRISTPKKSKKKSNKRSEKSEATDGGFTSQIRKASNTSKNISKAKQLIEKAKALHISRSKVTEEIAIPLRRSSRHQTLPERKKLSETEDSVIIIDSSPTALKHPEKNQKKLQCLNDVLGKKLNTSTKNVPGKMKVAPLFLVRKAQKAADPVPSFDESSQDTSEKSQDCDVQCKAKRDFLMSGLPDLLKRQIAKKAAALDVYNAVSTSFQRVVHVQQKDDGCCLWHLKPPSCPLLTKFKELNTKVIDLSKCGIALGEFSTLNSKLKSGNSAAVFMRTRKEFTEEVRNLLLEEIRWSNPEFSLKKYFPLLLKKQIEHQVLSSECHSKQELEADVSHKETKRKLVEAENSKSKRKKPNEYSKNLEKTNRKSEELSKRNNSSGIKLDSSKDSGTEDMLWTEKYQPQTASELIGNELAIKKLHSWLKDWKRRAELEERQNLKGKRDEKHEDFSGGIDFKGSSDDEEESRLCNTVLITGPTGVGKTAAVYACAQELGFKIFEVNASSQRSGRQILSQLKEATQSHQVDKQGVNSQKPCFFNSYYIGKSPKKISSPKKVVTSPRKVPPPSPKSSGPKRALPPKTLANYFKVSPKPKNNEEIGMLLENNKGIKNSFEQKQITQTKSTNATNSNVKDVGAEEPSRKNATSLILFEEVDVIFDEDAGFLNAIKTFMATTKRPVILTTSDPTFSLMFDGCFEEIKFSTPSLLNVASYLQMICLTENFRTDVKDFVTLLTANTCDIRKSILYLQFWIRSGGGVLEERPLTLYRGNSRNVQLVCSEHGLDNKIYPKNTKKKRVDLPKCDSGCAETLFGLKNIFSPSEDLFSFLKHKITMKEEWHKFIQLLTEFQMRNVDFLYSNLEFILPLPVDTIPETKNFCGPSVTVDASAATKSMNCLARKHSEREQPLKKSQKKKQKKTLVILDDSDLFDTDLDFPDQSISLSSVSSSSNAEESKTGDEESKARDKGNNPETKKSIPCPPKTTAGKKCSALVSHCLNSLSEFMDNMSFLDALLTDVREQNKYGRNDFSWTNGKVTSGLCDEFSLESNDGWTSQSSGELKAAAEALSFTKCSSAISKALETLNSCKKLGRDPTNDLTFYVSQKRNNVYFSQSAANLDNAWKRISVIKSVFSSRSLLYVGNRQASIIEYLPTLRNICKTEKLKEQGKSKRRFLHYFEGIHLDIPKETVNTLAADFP
ELG1 MMS Luc: inhibits ELG1-dependent repair under MMS stimulation in HEK293T cells; Potency, µM (series often up to 46.1 µM), for the others: at the top dose activity change, negative = inhibition, most hits filed as inhibitors; HEK293T luciferase-tagged ELG1 level, MMS stimulated; shares compounds with ELG1 repair inh; AID 624249; actives 53% (n = 670); further: on the % scale 0 is the no-effect control and ±100 the full control effect; nearly all actives have a fitted effect of over 60% in size
ELG1 5-FU: confirmation of ELG1 repair inhibitors: viability with 5FU; shares compounds with ELG1 repair inh; cell viability with 5-FU, ELG1-dependent repair; Potency, µM (series often up to 46.1 µM), for inactives: top-dose activity change, negative = viability loss, hits mostly cytotoxic; 670 tested, under 10 active; AID 624250;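 further: ELG1-luc HEK293T cells cotreated with 5-fluorouridine at 10 µM final; viability measured 16 h after compound addition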
ELG1 MMS viab: confirmation of ELG1 repair inhibitors: viability with MMS | actives 33% (n = 670) | AID 624251 | shares compounds with ELG1 repair inh | Cell viability with MMS, ELG1-dependent DNA repair | Potency, µM (highest dose often 46.1 µM), for the others: at the top dose activity change, negative = viability loss, actives largely listed as cytotoxic;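 further: ELG1-luc HEK293T cells co-treated with 10 µM MMS; viability read 16 h after compound addition; on the % scale 0 is the no-effect control and ±100 the full control effect; nearly all actives have a fitted effect of over 60% in size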
Cell viab unstim: affects unstimulated cell viability, ELG1 hit counter-screen; shares compounds with ELG1 repair inh; cell viability counter-screen, unstimulated, luminescence; Potency, µM (doses to about 45.9 µM), without a hit: top-dose activity change, negative = loss of viability, actives largely listed as cytotoxic; actives 8% (n = 900); AID 624252;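 further: compound exposure lasted 16 hours before reading; on the % scale 0 is the no-effect control and ±100 the full control effect; nearly all actives have a fitted effect of over 55% in size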
The depositor's hits bear a star; [ ] = another dose, or the depositor's remark. Compounds with a hit are over-represented: about 9.4% of the library has one in this group of screens. The call rests on the fitted dose curve; in most records, active means well fitted curve in the direction sought with a large enough effect; inconclusive means small, poorly fitted or top-dose-only effect, or another doubt; inactive means no such curve, though single readings can be large; an effect the other way counts as inactive or inconclusive. Potency means the concentration at half of the fitted maximal effect.

O=S(=O)(c1cc(F)ccc1F)N1CCN(c2ncnc3ccccc23)CC1 was read as ELG1 genotoxic -4.0%, ELG1 repair inh 4.61µM*, ELG1 Luc conf 6.28µM*, ELG1 MMS Luc 2.23µM*, ELG1 5-FU -14.3%, ELG1 MMS viab 2.5µM* and Cell viab unstim inconclusive.
Screening COc1ccc([C@@H](Nc2ncccn2)c2cc3c(cc2O)OCO3)cc1 returned SMN2 splice up 2.1%[9.22 µM].
COc1cccc(Cn2cnc3c2c(=O)n(C)c(=O)n3C)c1 was read as FLuc modulator 2.6% and SMN2 splice up -0.7%.
O=C(O)c1cc(Cl)cc(Cc2cc(Cl)cc(C(=O)O)c2O)c1O was read as SMN2 splice up -7.2%[9.22 µM].
Cc1cccc(-c2noc(CCC(=O)N3CCN(c4cc(C)ccc4C)CC3)n2)c1 was read as ELG1 genotoxic inconclusive, ELG1 repair inh inconclusive and Cell viab unstim 0.4%.
O=C(N[C@H]1/C=C\[C@@H](O)CCCC1)OCc1ccccc1 was read as ELG1 genotoxic 14.6µM*, ELG1 repair inh inconclusive and Cell viab unstim 5.2%.
Screening COc1cc(NC(=O)C2CCN(S(=O)(=O)c3c(C)noc3/C=C/c3c(C)cc(C)cc3C)CC2)cc(OC)c1 returned FLuc modulator 0.7%.
For COc1ccc2cc3c(N)nn(C(=O)c4ccc(F)cc4)c3nc2c1 the results were ELG1 genotoxic -8.1%, Rab9 prom act 1.0%, FLuc modulator -7.2%, ELG1 repair inh 4.11µM*, NPC1 promoter act 14.7%, ELG1 Luc conf 2.5µM*, ELG1 MMS Luc 4.45µM*, ELG1 5-FU 8.2%, ELG1 MMS viab 4.5% and Cell viab unstim -4.3%.
For OCCCNCc1ccncc1 the results were SMN2 splice up 3.6%[9.22 µM].
For COc1ccc(OC)c(Nc2nc(NCc3ccco3)nc(N)c2[N+](=O)[O-])c1 the results were ELG1 genotoxic inconclusive, Rab9 prom act 0.5%, FLuc modulator 0.8%, ELG1 repair inh inconclusive, NPC1 promoter act 4.0%, ELG1 Luc conf 0.628µM*, ELG1 MMS Luc -8.3%, ELG1 5-FU inconclusive, ELG1 MMS viab -8.0% and Cell viab unstim -11.2%.
COc1ccc(Br)cc1CNC(=O)CN1C(=O)c2cccnc2Oc2ccc(C)cc21 was read as FLuc modulator -12.6%.
For COC(=O)C1=C(C)N(Cc2ccccc2)C(=S)N[C@H]1CCc1ccccc1 the results were Rab9 prom act -2.4%, FLuc modulator 5.3% and NPC1 promoter act -2.2%.
C=CC[C@@H](CC(=O)N[C@H](CO)Cc1ccccc1)C(=O)NC[C@H](OC(=O)[C@@H](CC=C)Cc1ccc(F)cc1)c1ccccc1 was read as ELG1 genotoxic -5.3%, ELG1 repair inh 4.61µM*, ELG1 Luc conf inconclusive, ELG1 MMS Luc 9.96µM*, ELG1 5-FU inconclusive, ELG1 MMS viab 3.1% and Cell viab unstim -4.3%.
Cc1ccc(N(C)C(=O)c2cc(S(=O)(=O)N3CCCCC3)c[nH]2)cc1 was read as ELG1 genotoxic -7.3%, Rab9 prom act 4.3%, FLuc modulator 3.9%, ELG1 repair inh 3.66µM*, NPC1 promoter act 11.3%, ELG1 Luc conf inconclusive, ELG1 MMS Luc 3.3%, ELG1 5-FU -4.9%, ELG1 MMS viab -4.4% and Cell viab unstim -14.1%.
Screening Cc1cc(C(=O)CSc2nc(N)cc(=O)[nH]2)c(C)n1-c1ccc(OC(F)F)cc1 returned ELG1 genotoxic -0.3%, Rab9 prom act -35.3%, FLuc modulator 0.6%, SMN2 splice up -75.7%, ELG1 repair inh inconclusive, NPC1 promoter act -38.0%, ELG1 Luc conf -6.1%, ELG1 MMS Luc 1.58µM*, ELG1 5-FU -15.7%, ELG1 MMS viab 1.58µM* and Cell viab unstim inconclusive.
Screening Cc1ccc(-n2nc3c(=O)n(CC(=O)NCCc4ccccc4C)nc(C)c3c2C)cc1 returned ELG1 genotoxic -12.4%, Rab9 prom act -20.2%, FLuc modulator -3.5%, ELG1 repair inh 3.66µM*, NPC1 promoter act -16.1%, ELG1 Luc conf inconclusive, ELG1 MMS Luc 9.96µM*, ELG1 5-FU -13.4%, ELG1 MMS viab 9.96µM* and Cell viab unstim inconclusive.

Bioassay records (PubChem)
